Source: the antibiotic and cytotoxicity screens of Wong et al. (2023)
Out of some 39,000 compounds screened, about 3,300 (8.5%) were called active. For the sample, actives were picked, then their nearest neighbours and some compounds at random.

System: HepG2
Test: cytotoxicity call (relative viability < 0.9)
Conditions: 10 µM

Compound | cytotoxicity call
C[C@@H]1CCCCO[C@@H](CN(C)C(=O)Nc2cccc3ccccc23)[C@H](C)CN([C@@H](C)CO)C(=O)c2cc(NC(=O)c3ccccc3)ccc2O1 | active
C[C@@H]1CN([C@H](C)CO)C(=O)Cc2cc(NS(=O)(=O)c3ccccc3)ccc2O[C@H]1CN(C)Cc1ccc(-c2ccccc2)cc1 | inactive
COc1ccc(NC(=O)Nc2ccc3c(c2)C(=O)N([C@H](C)CO)C[C@@H](C)[C@H](CN(C)Cc2ccc(Cl)c(Cl)c2)OCCCC[C@@H](C)O3)cc1 | active
C[C@@H]1CCCCO[C@@H](CN(C)C(=O)NC2CCCCC2)[C@@H](C)CN([C@H](C)CO)C(=O)c2cc(NS(=O)(=O)c3ccc(F)cc3)ccc2O1 | inactive
CNC[C@@H]1OCCCC[C@@H](C)Oc2ccc(NS(=O)(=O)c3c(C)noc3C)cc2C(=O)N([C@H](C)CO)C[C@@H]1C | inactive
C[C@H]1CN([C@@H](C)CO)C(=O)c2cc(NC(=O)Nc3ccc(F)cc3)ccc2O[C@@H]1CN(C)Cc1ccc(Cl)c(Cl)c1 | inactive
NCc1csc2c1CCCC2 | inactive
C[C@@H]1CCCCO[C@H](CN(C)C(=O)Nc2ccc3c(c2)OCO3)[C@H](C)CN([C@H](C)CO)C(=O)c2cc(NC(=O)Nc3ccccc3)ccc2O1 | inactive
CC(C)(C)[S@](=O)N1Cc2cc(C(=O)N[C@@H]3CCN(Cc4ccccc4)C3)nc(-c3cccc(-c4cccnc4)c3)c2[C@@H]1CCO | inactive
C[C@@H]1CCCCO[C@@H](CN(C)C(=O)c2ccccc2)[C@H](C)CN([C@@H](C)CO)C(=O)c2cc(NC(=O)c3ccccc3)ccc2O1 | inactive
C[C@H](CO)N1C[C@H](C)[C@@H](CN(C)S(=O)(=O)c2ccc(-n3cccn3)cc2)OCc2cn(nn2)CCCC1=O | inactive
Cc1ccc2c(Cl)cc(Cl)c(O)c2n1 | inactive
C[C@H]1CCCCO[C@@H](CN(C)C(=O)Nc2ccc(C(F)(F)F)cc2)[C@@H](C)CN([C@@H](C)CO)C(=O)c2cc(NC(=O)Nc3ccc(C(F)(F)F)cc3)ccc2O1 | inactive
NC(=O)c1cccnc1N1CCN(C(=O)[C@@H]2CC(=O)N(C3CC3)C2)CC1 | inactive
C[C@@H]1CN([C@H](C)CO)C(=O)c2cc(NS(=O)(=O)c3cn(C)cn3)ccc2O[C@H]1CN(C)CC1CCCCC1 | inactive
C[C@@H]1CN([C@H](C)CO)C(=O)c2cc(NC(=O)Nc3ccc(C(F)(F)F)cc3)ccc2O[C@@H](C)CCCCO[C@@H]1CN(C)Cc1ccccc1 | active
C[C@@H]1CCCCO[C@H](CN(C)Cc2ccc(C(F)(F)F)cc2)[C@@H](C)CN([C@@H](C)CO)C(=O)c2cc(NC(=O)Nc3ccc(F)cc3)ccc2O1 | active
C[C@H]1CCCCO[C@H](CN(C)Cc2ccc(Cl)c(Cl)c2)[C@@H](C)CN([C@@H](C)CO)C(=O)c2cc(NC(=O)Nc3ccc4c(c3)OCO4)ccc2O1 | active
Nc1cncc(Cl)n1 | inactive
O=C(NCCNS(=O)(=O)c1cccc2nonc12)[C@H]1COc2ccccc2O1 | inactive
C[C@H](CO)N1C[C@H](C)[C@@H](CN(C)S(=O)(=O)c2ccc(Cl)cc2)OCCCC[C@H](C)Oc2ccc(NC(=O)Nc3ccc(C(F)(F)F)cc3)cc2C1=O | inactive
Nc1cc(F)ccc1CO | inactive

Compound | cytotoxicity call
C[C@H]1CN([C@@H](C)CO)C(=O)Cc2cc(NC(=O)Nc3ccc(F)cc3)ccc2O[C@H]1CN(C)S(=O)(=O)c1ccc(Oc2ccccc2)cc1 | active
C[C@@H]1CCCCO[C@H](CN(C)Cc2ccccc2)[C@@H](C)CN([C@H](C)CO)C(=O)c2cc(NS(=O)(=O)c3ccc(F)cc3)ccc2O1 | inactive
OC[C@H]1O[C@@H](n2cnc3c(N[C@@H]4CCOC4)ncnc32)[C@H](O)[C@@H]1O | inactive
COc1ccc(S(=O)(=O)N(C)C[C@H]2OCCCC[C@H](C)Oc3ccc(NC(=O)CCC(F)(F)F)cc3C(=O)N([C@@H](C)CO)C[C@@H]2C)cc1 | inactive
C[C@H]1CCCCO[C@@H](CN(C)Cc2ccc3c(c2)OCO3)[C@@H](C)CN([C@@H](C)CO)C(=O)c2cc(NC(=O)Nc3ccc4c(c3)OCO4)ccc2O1 | inactive
COc1ccc(S(=O)(=O)Nc2ccc3c(c2)C(=O)N([C@@H](C)CO)C[C@@H](C)[C@H](CN(C)C(=O)C2CCCCC2)OCCCC[C@H](C)O3)cc1 | inactive
CC(C)NC(=O)Nc1ccc2c(c1)C(=O)N([C@H](C)CO)C[C@H](C)[C@@H](CN(C)Cc1ccccc1)OCCCC[C@H](C)O2 | inactive
O=C(NO)c1cccc(C(=O)N/N=C/c2cc(I)cc(I)c2O)c1 | inactive
CCN1[C@@H]2O[C@@H]3O[C@H]4[C@H](O[C@H]3O[C@@H]2N(CC)S1(=O)=O)N(CC)S(=O)(=O)N4CC | inactive
COc1cccc(-c2ccc3c(c2)O[C@H](CN(C)C(=O)C2CCOCC2)[C@@H](C)CN([C@@H](C)CO)S3(=O)=O)c1 | inactive
C[C@@H]1CCCCO[C@@H](CN(C)C(=O)Nc2ccc(F)cc2)[C@@H](C)CN([C@H](C)CO)C(=O)c2cc(NC(=O)NC3CCCCC3)ccc2O1 | inactive
O=S(=O)(O)NC1CCCCC1 [listing 1 of 2 here] | inactive
C[C@@H]1CN([C@@H](C)CO)C(=O)c2cc(NC(=O)Nc3ccccc3)ccc2O[C@@H](C)CCCCO[C@@H]1CN(C)CC1CCCCC1 | active
C[C@H](CO)N1C[C@H](C)[C@@H](CN(C)C(=O)Nc2ccc3c(c2)OCO3)OCCCC[C@H](C)Oc2ccc(NC(=O)CCC(F)(F)F)cc2C1=O | inactive
CN(C)C(=O)c1ccc(-c2cccc(-c3nc(C(=O)NC4CCC4)cc4c3[C@H](CCO)N([S@@](=O)C(C)(C)C)C4)c2)cc1 | inactive
C[C@@H]1CCCCO[C@@H](CN(C)Cc2ccc(Cl)c(Cl)c2)[C@H](C)CN([C@H](C)CO)C(=O)c2cc(NC(=O)C3CCCCC3)ccc2O1 | active
O=C(COP(=O)(O)O)[C@H](O)[C@@H](O)COP(=O)(O)O | inactive
CO[C@H](CN(C)S(=O)(=O)c1cn(C)cn1)[C@H](C)CN(C(=O)Nc1ccc(C(F)(F)F)cc1)[C@@H](C)CO | inactive
Cc1ccc(S(=O)(=O)Nc2ccc3c(c2)C(=O)N([C@H](C)CO)C[C@H](C)[C@H](CN(C)Cc2ccc(-c4ccccc4)cc2)O3)cc1 | active
C[C@@H]1CN([C@H](C)CO)C(=O)Cc2cc(NS(=O)(=O)c3ccc(F)cc3)ccc2O[C@H]1CN(C)CC1CC1 | inactive
C[C@H]1CN([C@@H](C)CO)C(=O)c2cc(NC(=O)Nc3cccc4ccccc34)ccc2O[C@@H]1CN(C)Cc1ccc(-c2ccccc2)cc1 | active
O=C(NCC(O)CO)c1c(I)c(C(=O)NCC(O)CO)c(I)c(N(CCO)C(=O)CO)c1I (centres undefined) | active

Compound | cytotoxicity call
C[C@@H]1CN([C@@H](C)CO)C(=O)c2c(c3ccccc3n2C)-c2ccccc2CO[C@@H]1CN(C)Cc1ccccc1 | inactive
O=C(C[C@@H]1CC[C@H]2[C@@H](COC[C@@H](O)CN2S(=O)(=O)c2ccccc2)O1)N1CCc2ccccc2C1 | inactive
C[C@H](CO)N1C[C@H](C)[C@@H](CN(C)C(=O)Nc2ccc(C(F)(F)F)cc2)Oc2ccc(NS(=O)(=O)c3ccc(Cl)cc3)cc2C1=O | inactive
C[C@@H]1CN([C@H](C)CO)C(=O)c2cc(NC(=O)Nc3cccc4ccccc34)ccc2O[C@H]1CN(C)C(=O)Nc1cccc2ccccc12 | inactive
C[C@@H]1CCCCO[C@@H](CN(C)Cc2ccc(Cl)c(Cl)c2)[C@@H](C)CN([C@@H](C)CO)C(=O)c2cc(NC(=O)C3CCCCC3)ccc2O1 | inactive
C[C@H]1CN([C@@H](C)CO)C(=O)c2cccc(NC(=O)Nc3ccc(C(F)(F)F)cc3)c2O[C@@H]1CN(C)C(=O)Nc1ccc(F)cc1 | inactive
C[C@@H]1CN([C@H](C)CO)C(=O)CCCn2nncc2CO[C@H]1CN(C)C(=O)Nc1ccccc1C(F)(F)F | active
NC(=O)c1cc(Cl)ccn1 | inactive
COc1cc(OC)c2c(c1)OC(c1ccccc1)CC2=O (centres undefined) | inactive
C[C@H]1CN([C@@H](C)CO)C(=O)c2cc(NS(=O)(=O)c3ccccc3)ccc2O[C@H]1CN(C)S(C)(=O)=O | inactive
O=C(C[C@H]1CC[C@H]2[C@@H](COC[C@H](O)CN2Cc2ccccc2F)O1)N[C@H]1CCN(Cc2ccccc2)C1 | inactive
C[C@@H]1CN([C@@H](C)CO)C(=O)Cc2cc(NC(=O)Cc3ccccc3)ccc2O[C@H]1CN(C)Cc1ccc(-c2ccccc2)cc1 | inactive
COc1ccc(NC(=O)Nc2ccc3c(c2)C(=O)N([C@@H](C)CO)C[C@H](C)[C@@H](CN(C)Cc2ccc(Oc4ccccc4)cc2)O3)cc1 | inactive
C[C@H](CO)N1C[C@H](C)[C@H](CN(C)C(=O)C2CCCCC2)OCCCC[C@H](C)Oc2ccc(NS(=O)(=O)c3cccs3)cc2C1=O | inactive
C[C@@H]1CN([C@@H](C)CO)S(=O)(=O)c2ccc(C#CC(C)(C)O)cc2O[C@H]1CN(C)Cc1ccncc1 | inactive
O=S(=O)(O)NC1CCCCC1 [listing 2 of 2 here] | active
C[C@H]1CCc2[nH]c3ccccc3c2C1 | active
C[C@H](CO)N1C[C@H](C)[C@@H](CN(C)C(=O)c2ccccc2)OCCCC[C@H](C)Oc2ccc(NS(=O)(=O)c3ccccc3)cc2C1=O | inactive
COc1nc(=NC(=O)NS(=O)(=O)Nc2cccc3cccnc23)nc(OC)[nH]1 | active
CC(C)CC#Cc1ccc2c(c1)O[C@@H](CN(C)C(=O)C1CCOCC1)[C@@H](C)CN([C@@H](C)CO)S2(=O)=O | inactive
